JMJD2A Tudor inh = inhibitors of human JMJD2A Tudor domain; O75164; AlphaScreen JMJD2A-Tudor / H3K4me3 peptide binding; Potency, µM (doses to about 114 µM), without a hit: at the top dose activity change, negative = inhibition, hits mostly inhibitors; 390,000 compounds, 4.4% hits; AID 504339; further: on the % scale 0 is the no-effect control and ±100 the full control effect; nearly all actives have a fitted effect of over 50% in size
L3MBTL1 inh = blocks human L3MBTL1; Q9Y468; AlphaScreen L3MBTL1–H3K9me1 peptide binding; Potency, µM (doses to about 57.1 µM), without a hit: at the top dose activity, negative = inhibition, actives largely listed as inhibitors; 230,000 compounds, 0.66% hits; AID 485360; further: on the % scale 0 is the no-effect control and ±100 the full control effect; nearly all actives have a fitted effect of over 60% in size
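AlphaScreen proximity signal between nickel-chelate acceptor and streptavidin donor beads (final 10 ug/mL) reports binding of 50 nM L3MBTL1 to 75 nM biotin-H3 K9me1 peptide; complex incubated with compounds 30 min at room temperature; cefsulodin titration as control.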
HP1b chromo inh = inhibitors of HP1-beta chromodomain binding to methylated histone tails; AlphaScreen HP1-beta / biotin-H3K9me3 peptide binding; Potency, µM (titrated, usually from 114 µM), for inactives: at the highest dose activity change, negative = inhibition, actives largely listed as inhibitors; 390,000 compounds, 0.56% hits; AID 540317; further: nearly all actives have a fitted effect of over 70% in size
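Compound inhibition of the preformed complex between 50 nM HP1-beta and 50 nM biotinylated H3K9me3 peptide was read by AlphaScreen. Buffer was PBS pH 7.4 with 0.01% Tween-20. Incubations ran 30 min at room temperature, with 10 ug/mL donor/acceptor beads.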
G9a inh = blocks human histone lysine methyltransferase G9a; Q96KQ7; G9a H3K9 monomethylation, AlphaScreen, 2 h; Potency, µM (highest dose often 102 µM), for the others: at the top dose activity, negative = inhibition, actives largely listed as inhibitors; 350,000 compounds, 8.8% hits; further: on the % scale 0 is the no-effect control and ±100 the full control effect; nearly all actives have a fitted effect of over 75% in size
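AlphaScreen read-out: biotin-H3K9 peptide (500 nM) methylation by 20 nM enzyme with 20 uM SAM, 2 h at room temperature after 15 min compound preincubation; anti-monomethyl H3K9 antibody plus donor/acceptor beads, 10 min dark.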
BAZ2B inh = inhibitors of human BAZ2B bromodomain; Q9UIF8; AlphaScreen BAZ2B-H3K14Ac peptide displacement; Potency, µM (doses to about 114 µM), for inactives: at the highest dose activity change, negative = inhibition, most hits filed as inhibitors; AID 504333; 360,000 compounds, 4.4% hits; further: on the % scale 0 is the no-effect control and ±100 the full control effect; nearly all actives have a fitted effect of over 60% in size
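Inhibition is scored as reduced AlphaScreen emission. The BAZ2B/b-H3(5-23)K14Ac complex (50 nM each) in PBS pH 7.4, 0.01% Tween-20 meets compound (up to 110 uM) for 30 min at RT before bead addition.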
Active calls of the source: *; ? = inconclusive; / = not tested or not shown; [ ] = dose if it differs, or a comment. An excerpt weighted towards active compounds, which were near 11% of everything screened. The call rests on the fitted dose curve; in most records, active means well fitted inhibition curve with a large enough effect; inconclusive means small, poorly fitted or top-dose-only effect; inactive means no such curve, though single readings can be large or run the other way. Potency means the concentration at half of the fitted maximal effect.

SMILES	JMJD2A Tudor inh	L3MBTL1 inh	HP1b chromo inh	G9a inh	BAZ2B inh
CC(=O)c1cc2c(cc1NC(=O)CCC1CCCC1)OCO2	/	115%	/	147%[59 µM]	126%
O=C(COC(=O)c1cccc(S(=O)(=O)N2CCN(c3ccccc3)CC2)c1)NCc1ccco1	22µM*	?	-54%	45µM*	45µM*
Cc1cc(O)ccc1Nc1nc2ccccc2nc1Nc1ccc(O)cc1C	89µM*	-11%	-17%	4.5µM*	50µM*
COc1ccccc1NC(=O)C(=O)NCC(c1ccc2c(c1)OCO2)N1CCOCC1 (stereo not drawn)	?	/	23%[57 µM]	7%[59 µM]	-3%
CC1(c2ccc(OC(F)F)cc2)NC(=O)N(CC(=O)Nc2ccc(N3CCCCC3)cc2)C1=O (stereo not drawn)	?	-22%	?	7.1µM*	?
CSc1sc2ccccc2[n+]1CCCS(=O)(=O)[O-]	89µM*	7%	6%	10µM*	-38%
CCOC(=O)C(=NC1CCS(=O)(=O)C1)NNc1ccccc1Cl (stereo not drawn)	-8%[11.4 µM]	/	?	?	?
O=C(CN(Cc1ccccc1)C1=NCCS1)c1ccccc1	-14%	2%	28%	50µM*	10%
CCCC(O)c1nc2ccccc2n1CCCOc1ccc(Cl)cc1 (stereo not drawn)	-8%	/	42%	-44%[59 µM]	2%
CCC(CC)C(=O)Oc1c(Sc2ccccc2[N+](=O)[O-])c(C)nn1C(C)(C)C	-35%	-10%	?	32µM*	?
COc1ccccc1-c1sc2cc3c(cc2c1-c1ccc(OCCN2CCCCC2)cc1)OCO3	11µM*	-17%	-24%	/	/
CC(C)(C)c1cc(NCCCn2ccnc2)n2ncc(-c3ccccc3)c2n1	?	-9%	10%	?	56µM*
CCOc1ccccc1CNC(=O)Cn1c(-c2ccccc2)cc(C(C)=O)c1C	-21%	/	4%	1%[59 µM]	-8%
Cc1c(NC(=S)N/N=C/c2ccc(N(C)C)cc2)c(=O)n(-c2ccccc2)n1C	-33%	4%	-28%	9%[59 µM]	-11%
Cc1c(N2C(=O)c3ccc(Br)cc3C2=O)c(=O)n(-c2ccccc2)n1C	2%	0%	54%	24%	-2%[57.1 µM]
CCC(=O)N1c2ccc(S(=O)(=O)CCC(=O)Nc3ccc(OC)cc3OC)cc2CC1C (stereo not drawn)	?	/	25%[57 µM]	40µM*	-27%
COc1ccc(-c2nc(CN3CCN(c4cc(C)nc(C)c4)CC3)c(C)o2)c2ccccc12	-35%	6%	7%	/	-7%
COc1cc2c(-c3ccc(C)cc3)nc3c(c(C)nn3-c3ccccc3)c2cc1OC	8%	/	48%	22%[59 µM]	0%
COc1ccccc1OCCn1c(=S)[nH]c2ccccc21	?	-6%	1%	8.9µM*	1%
CN(C(=O)c1sc2nc(N3CCCC3)c3c(c2c1N)CC(C)(C)OC3)c1ccccc1	11%	/	38%	45µM*	-25%
COc1ccc(S(=O)(=O)C(C#N)c2nc3ccccc3nc2N2CCC(C)CC2)cc1 (stereo not drawn)	/	2%	/	3.2µM*	45µM*
COc1cc(OC)c(NC(=O)CSc2nccn2C)cc1Cl	-12%	/	24%	5%[59 µM]	-31%
COc1ccc(S(=O)NC2CCCCC2)c(OC)c1C (stereo not drawn)	?	3%	56%	32µM*	1%
O=[N+]([O-])c1ccc(N/N=C/c2ccccc2O)cc1	-7%	/	12%	21%	-3%
COc1cc([N+](=O)[O-])cc(/C=N/NC(=O)CSc2ccccn2)c1O	79µM*	/	25%	/	?
SMILES	JMJD2A Tudor inh	L3MBTL1 inh	HP1b chromo inh	G9a inh	BAZ2B inh
Cc1ccc(C)c(S(=O)(=O)N2C(=S)NC(=O)C2CC(C)C)c1 (stereo not drawn)	0%	/	48%	?	-38%
COc1cc(/C=C(\C#N)C(=O)c2ccc(O)c(O)c2)cc(I)c1O	8.9µM*	0.32µM*	8.9µM*	2.2µM*	40µM*
COc1cccc(C2C(C(=O)c3cc4cccc(OC)c4o3)=C(O)C(=O)N2c2cc(C)on2)c1OC (stereo not drawn)	?	-11%	-11%	7%[12.7 µM]	-29%
Cc1cc(N2CCCC2)ccc1/C=C1\NC(=S)N(C)C1=O	22µM*	?	?	/	?
COc1cc(CNC(C)(C)CO)ccc1OCC(=O)NC(C)(C)C	-2%[57.1 µM]	10%	40%	-2%[59 µM]	3%
Cc1[nH]c2ccc(C(=O)NCCN3CCCCCC3)cc2c1C	?	/	2%[57 µM]	50µM*	-30%[57.1 µM]
COc1ccc(C(=O)NCCn2cc(SCc3ccc(C(F)(F)F)cc3)c3ccccc32)cc1OC	-16%	/	25%	-32%[59 µM]	-10%
O=C(O)c1ccc(N/N=C/C2=C(N3CCOCC3)C(=C\c3ccccc3)/CC2)cc1	?	?	?	/	50µM*
CCCS(=O)(=O)N1CCN(Cc2ccc(OCc3ccccc3)c(OC)c2)CC1	28µM*	/	?	/	/
COc1ccc2[nH]c(=S)[nH]c2c1	56µM*	1%	16%	4.5µM*	10%
C/C(=N\NC(=O)C1=NNC(=O)C1C)c1cccs1 (stereo not drawn)	-2%[11.4 µM]	16%	27%	45µM*	?
CCOc1ccc(C(=O)Nc2cc(-c3cn4cccnc4n3)ccc2C)cc1OCC	-15%	/	14%[57 µM]	5%[59 µM]	6%
O=C(O)CCCC(=O)Nc1ccc(Cl)c(Cl)c1	-3%	2%	18%	-2%[59 µM]	14%
Oc1ccccc1-c1nnc(COc2ccc(Cl)cc2Cl)o1	40µM*	-3%	7%	?	4%
Cc1cc(Oc2c(C(F)(F)F)oc3c(CN4CCC(C)CC4)c(O)ccc3c2=O)cc(C)c1Cl	-10%	/	24%	1%[59 µM]	0%
C=CCOc1ccccc1CN1CCSCC1	6.3µM*	-4%	?	?	56µM*
Cn1c2c(c(=O)[nH]c1=O)C(c1cccc(O)c1)C1=C(N2)c2ccccc2C1=O (stereo not drawn)	-34%	-4%	-13%	32µM*	?
COc1ccc(N2CCN(c3nc4ccc(C)cc4n4nnnc34)CC2)cc1	-10%	/	31%	-7%[59 µM]	-6%
CCN(CCO)Cc1cn[nH]c1-c1ccc(C)c(C)c1	3.5µM*	3%	?	3.5µM*	56µM*
CC(C)CNC(=O)CN(c1cccc(Cl)c1)S(C)(=O)=O	5%	-2%	22%	/	-3%
Cc1ccc(CCNC(=O)c2cn(C)c3ccc(S(=O)(=O)N4CCC(C)CC4)cc3c2=O)cc1	-19%	/	1%	-8%[59 µM]	/
CCCCCCCCCCCCCCCCC(C(=O)O)C(O)(CC(=O)O)C(=O)O (stereo not drawn)	/	/	/	-40%[12.7 µM]	/
Cc1cc(O)c2c(c1O)C(=O)c1c(O)cc(C)c(O)c1C2=O	/	/	/	-35%[2.33 µM]	/
N#Cc1c2n(c3c(=O)[nH]cnc13)CCCC2	-5%	1%	15%	-1%	17%
COCCOC(=O)c1c(C)n(C)c2ccc(OC(=O)c3c(OC)cccc3OC)cc12	-19%	/	-21%	8.9µM*	-27%
